This is an account of results in PubChem BioAssay (NCATS).

Values joined by “and” are separate entries in the source; they are usually repeats but may differ in a detail not shown here. Identical values can stand only once. Records with an inconclusive call do not appear. Where a structure was tested more than once in an assay, its records may differ in their call. Active and inactive are the calls of the source. Calls follow the shape of the dose curve; as a rule, active = well fitted inhibition curve with a large enough effect; inconclusive = small, poorly fitted or top-dose-only effect; inactive = no such curve, though single readings can be large or run the other way.
% is scaled to controls: 0 for no effect and ±100 for the full control effect.

This experiment is described as follows: Primary qHTS for inhibitors of nuclear receptor binding SET domain protein 2 (NSD2) in an RCH-ACV wild type WT cells (2C) (AID 1645877). Also: nearly all actives have a fitted effect of over 70% in size. The note with it: RCH-ACV (leukaemia line) NSD2 WT (2C) viability, CellTiter-Glo, 72 h; series mostly up to 44.9 µM; activity change, negative = cell killing: at the top concentration. The text has this: Assay Provider: Jonathan D. Licht, MD
University of Florida College of Medicine, Gainesville, FL
Mutations in epigenetic regulators are common in relapsed pediatric acute lymphoblastic leukemia (ALL). Here, we uncovered the mechanism underlying the relapse of ALL driven by an activating mutation of the NSD2 histone methyltransferase (p.E1099K). […] Correction of this mutation restored glucocorticoid sensitivity. The transcriptional response to glucocorticoids was blocked in NSD2 mutant cells due to depressed glucocorticoid receptor (GR) levels and the failure of glucocorticoids to autoactivate GR expression. […] Pre-treatment of NSD2 p.E1099K cell lines and PDX samples with PRC2 inhibitors reversed glucocorticoid resistance in vitro and in vivo.
High-throughput drug screening of isogenic RCH-ACV cell lines was performed at the National Center for Advancing Translational Science (NCATS), National Institutes of Health as previously described (1). Briefly, isogenic RCH-ACV NSD2 p.E1099K mutant (9B) and WT cells (2C) were plated at 500 cells/well in a 1536-well plate with a 72-hour incubation with compounds prior to addition of CellTiter-Glo to assess cell viability. NCATS libraries screened include: NPC, MIPE 5.0, Kinase and NPACT. To determine compound activity in the qHTS assay, the concentration-response data for each sample was plotted and modeled by a four-parameter logistic fit yielding IC50 and efficacy (maximal response) values. The area under the curve (AUC) of the dose-response curve ensures both efficacy (magnitude of cell killing) and potency (concentration that elicits cell killing) are accounted for in the analysis of activity.
1. Tobie D Lee, Olivia W Lee, Kyle R Brimacombe, Lu Chen, Rajarshi Guha, Sabrina Lusvarghi, Bethilehem G Tebase, Carleen Klumpp-Thomas, Robert W Robey, Suresh V Ambudkar, Min Shen, Michael M Gottesman, Matthew D Hall. A High-Throughput Screen of a Library of Therapeutics Identifies Cytotoxic Substrates of P-glycoprotein. Mol Pharmacol. 2019, Nov;96(5):629-640.
On the technique in general: qHTS replaces the single test concentration by a dilution series.
Regarding `C/C=C(/C)C(=O)O[C@H]1C(C)=C2[C@H]([C@@H]1OC(=O)CCCCCCC)[C@@](C)(OC(C)=O)C[C@H](OC(=O)CCC)[C@@]1(O)[C@H]2OC(=O)[C@@]1(C)O`, the Potency is 6.5 nM (active) and 16.6 nM (active). The same measure, in the same setting: then `O=C(N[C@@H](COc1ccc2[nH]c(=O)[nH]c2c1)c1ccccc1)c1cccn(Cc2ccc(F)c(F)c2)c1=O`, with 4.17 µM (active); and `CC(C)[C@]12O[C@H]1[C@@H]1O[C@]13[C@]1(O[C@H]1C[C@H]1C4=C(CC[C@@]13C)C(=O)OC4)[C@@H]2O`, with 12.9 nM (active) and 18.6 nM (active). Same read-out and setting: then `CCCN(CCC)c1c([N+](=O)[O-])cc(S(N)(=O)=O)cc1[N+](=O)[O-]`, with 12.2 µM (active).

`Cc1[nH]nc2ccc(-c3cncc(OC[C@@H](N)Cc4c[nH]c5ccccc45)c3)cc12`: the Potency was 81.7 nM (active) and 132 nM (active).

As to `O=C(Nc1ccncc1)C(=O)c1cn(Cc2ccc(Cl)cc2)c2ccccc12`, the Potency is 0.235 µM (active).

Consider `O=C(O)COc1nc(Cl)c(Cl)cc1Cl`, for which the “activity change, negative = cell killing” value is 2.37% [at 91.9 µM] (inactive). Consider `CCc1c(C(=O)C(N)=O)c2c(OCC(=O)O)cccc2n1Cc1ccccc1`, for which the outcome was inactive. Take `O=[N+]([O-])c1cc([N+](=O)[O-])c2ccccc2c1`: the “activity change, negative = cell killing” value was 2.19% [at 91.9 µM] (inactive). For `CSCC[C@@H](NC(=O)[C@@H](Cc1ccccc1)NC(=O)CNC(=O)CNC(=O)[C@@H](N)Cc1ccc(O)cc1)C(=O)O`, the molecule was classed as inactive.

Consider `O=C(O)C(Cl)Cl`, for which the Potency result is “inactive”. In the case of `O=C(NCC1CCOCC1)c1cnc(Nc2ccc(Cl)cc2Cl)nc1C(F)(F)F`, the “activity change, negative = cell killing” value is 1.06% (inactive). Regarding `CN(C)[C@@H]1C(=O)C(C(N)=O)=C(O)[C@@]2(O)C(=O)C3=C(O)c4c(O)cccc4[C@@](C)(O)[C@H]3[C@H](O)[C@@H]12`, the molecule was called inactive. Turning to `COC1=C[C@@H]2[C@@H]3Cc4ccc(OC)c(O)c4[C@]2(CCN3C)CC1=O`, the “activity change, negative = cell killing” value was -16.7% (inactive). Still for that read-out and setting: then `O=C(O)c1cc(Oc2ccc(C(F)(F)F)cc2Cl)ccc1[N+](=O)[O-]`, with -23.7% (inactive); and `O=[N+]([O-])c1c2ccccc2cc2ccccc12`, with -18.6% [at 91.9 µM] (inactive); and `CC(C)NCC(O)c1ccc([N+](=O)[O-])cc1` (stereo not given), with -6.33% (inactive). Still for that read-out and setting: then `CCCN1CCO[C@@H]2c3cc(O)ccc3OC[C@H]21`, with 6.45% (inactive); and `CN[C@@H]1Cc2cccc3[nH]c(=O)n(c23)C1`, with 7.38% (inactive). Same read-out and setting: then `CCCC[N+]1(C)[C@H]2CC(OC(=O)[C@H](CO)c3ccccc3)C[C@H]1[C@H]1O[C@H]12` (stereo not given in full), with 5.91% (inactive); and `NC1=NC(=O)N2CC12` (stereo not given), with -29.9% (inactive). Turning to `CCOC(=O)Nc1ccc(NCc2ccc(F)cc2)cc1N`, the “activity change, negative = cell killing” value was -20.2% (inactive). As for `CC[C@@]1(O)C(=O)OCc2c1cc1n(c2=O)Cc2cc3ccccc3nc2-1`, the Potency is 0.0132 µM (active). Turning to `O=C(O)COc1ccccc1`, the “activity change, negative = cell killing” value was 3.03% (inactive). On the same count and under the same terms, the result for `CC(=O)NCCc1c[nH]c2ccccc12` reads -1.57% [at 91.9 µM] (inactive); that for `CC1=C(C(=O)O)N2C(=O)[C@@H](N)[C@H]2SC1`, -8.72% [at 17.3 µM] (inactive).

For `Nc1ccc(N=Nc2ccccc2)cc1`, the Potency is 6.86 µM (active). For `CCOP(=O)(OCC)C(C)NC(=O)N(CCCl)N=O` (stereo not given), the outcome was inactive. In the case of `CCN1C[C@]2(OC(=O)c3ccccc3NC(C)=O)CC[C@H](OC)[C@@]34[C@H]5CC6[C@@H](OC)C[C@](O)(C(C[C@@H]23)[C@@H]14)[C@@]5(O)[C@@H]6OC`, the molecule was called inactive.

As for `CC(N[C@H]1C[C@H]1c1ccccc1)c1ccc2c(c1)OCCO2` (stereo not given in full), the “activity change, negative = cell killing” value was -22.6% (inactive). As for `C[C@](O)(COc1ccc(C#N)cc1)C(=O)Nc1ccc(C#N)c(C(F)(F)F)c1`, the Potency is 20.9 µM (active). Consider `O=S(=O)(CC1CS1)c1ccc(Oc2ccccc2)cc1` (stereo not given), for which the Potency was 5.25 µM (active). For `c1ccc2c(CN3CCNCC3)cccc2c1`, the “activity change, negative = cell killing” value is -0.565% (inactive). As to `CC(C)(C)c1cc(C=C(C#N)C#N)cc(Br)c1O`, the Potency is 16.4 µM (active) and inactive. As for `CC(=O)Nc1ccc(OC[C@](C)(O)C(=O)Nc2ccc([N+](=O)[O-])c(C(F)(F)F)c2)cc1`, the “activity change, negative = cell killing” value was -19.2% (inactive). For `C=CCC1=C(C)C(OC(=O)C2C(C=C(C)C)C2(C)C)CC1=O` (stereo not given), the Potency is 34.4 µM (active). As to `O=S(=O)(c1ccc(Cl)cc1)c1ccc(Cl)cc1`, the “activity change, negative = cell killing” value was -23.1% [at 91.9 µM] (inactive). In the case of `O=C(Oc1ccc([N+](=O)[O-])cc1)N1CCC(C(O)(c2ccc3c(c2)OCO3)c2ccc3c(c2)OCO3)CC1`, the Potency entry was “inactive”. The same measure, in the same setting: the result for `Nc1ccc(Sc2ccc(N)cc2)cc1` reads 34.4 µM (active). On to `CCOCCOC(C)=O`, for which the “activity change, negative = cell killing” value is 9.43% [at 91.9 µM] (inactive).
